An excerpt weighted towards active compounds, which were near 2.9% of everything screened.
KLK7 zymogen act = proKLK7 zymogen activators, primary screen, biochemical, fluorescence intensity. purified proKLK7, EDANS-DABCYL substrate fluorescence; 100% is mature enzyme control, 0% vehicle. activation, % at 7 µM. 370,000 tested, 0.9% active. AID 652039, 2013;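 active = activation above the mean of all tested compounds plus 3 SD, computed per campaign excluding outliers beyond control limits, cut at about 13% in these data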
Target sequence (P49862 whole entry, looked up): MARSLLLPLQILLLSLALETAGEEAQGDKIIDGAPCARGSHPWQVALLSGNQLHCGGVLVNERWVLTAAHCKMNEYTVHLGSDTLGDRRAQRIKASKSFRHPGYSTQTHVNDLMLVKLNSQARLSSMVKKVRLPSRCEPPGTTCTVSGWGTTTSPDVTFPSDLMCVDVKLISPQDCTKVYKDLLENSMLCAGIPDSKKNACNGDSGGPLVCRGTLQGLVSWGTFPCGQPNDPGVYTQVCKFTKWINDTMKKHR
ADAM17 inh = ADAM17 inhibitors, primary screen, biochemical, QFRET | Disintegrin and metalloproteinase domain-containing protein 17 (Homo sapiens), P78536 | recombinant ADAM17, EDANS/DABCYL FRET peptide cleavage | inhibition, % at 6.95 µM | 370,000 tested, 0.83% active;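 active = inhibition above the mean of compounds lying between control limits plus 3 SD, set per campaign, cut at about 8.5% in these data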;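 also: 0% = DMSO-only wells as the low control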
PLC-gamma1 inh = PLC-gamma1 enzyme inhibitors, primary screen, biochemical, fluorescence, purified enzyme; 370,000 tested, 0.84% active; fluorogenic substrate; AID 720700, 2013; inhibition, % at 12.2 µM; in the data active = inhibition above about 9.5%
PLCb3 inh = human PLC-beta3 inhibitors, primary screen, biochemical, fluorescence | 1-phosphatidylinositol 4,5-bisphosphate phosphodiesterase beta-3 (Homo sapiens), Q01970 | Purified PLC-beta3, fluorogenic substrate | inhibition, % at 12.2 µM | 370,000 tested, 0.18% active; in the data active = inhibition above about 11%;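 also: 0% = median of compound wells on plate and 100% = full blocker control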
ADAM10 inh = human ADAM10 inhibitors, primary screen, biochemical, QFRET, HTS; recombinant ADAM10, EDANS/DABCYL FRET peptide cleavage, 3 h; 370,000 tested, 0.62% active; inhibition, % at 7 µM;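 active = inhibition above a per-campaign cutoff equal to the mean of compounds falling between control-based bounds plus 3 SD, cut at about 20% in these data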;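 also: 0% = DMSO wells while the 100% control is not disclosed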
KLK7 act conf = proKLK7 zymogen activators, confirmation, biochemical, fluorescence intensity, triplicate. shares compounds with KLK7 zymogen act. purified proKLK7, EDANS-DABCYL substrate fluorescence; scaled: vehicle 0, mature enzyme 100. activation, % at 7 µM. 3,200 tested, 68% active. AID 686949, 2013;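 active = activation, as change over the incubation, above the mean of all tested compounds plus 3 SD, cut at about 13% in these data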
EDANS-DABCYL int = EDANS-DABCYL substrate optical interference, artefact control for kallikrein-7 zymogen activator project, biochemical, fluorescence intensity, high throughput; shares compounds with KLK7 zymogen act; no enzyme, 4 h; solvent 0%, active enzyme control 100%; activation, % at 7 µM; 3,200 tested, 80% active; AID 686952, 2013;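 active = activation above the all-compound mean plus 3 SD, ignoring values outside control-based bounds, cut at about 4.8% in these data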;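 also: value is the 4 h activation minus the activation read at time zero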
* hit, by the source's call; i = inactive; x = not tested or not shown.

SMILES	KLK7 zymogen act	ADAM17 inh	PLC-gamma1 inh	PLCb3 inh	ADAM10 inh	KLK7 act conf	EDANS-DABCYL int
O=c1c2cc(N3CCOCC3)ccc2[nH]c(=S)n1Cc1ccco1	28*	-27	i	i	-85	17*	17*
COc1ccc2c(c1)[C@H]1[C@H](CO2)[C@H](c2ccccc2)[C@]2(C)C(=O)Nc3ccc(Cl)cc3C(=O)N12	-3	8	-6	-10	15	x	x
COc1ccc(CC(=O)NNc2ncnc3c2cnn3-c2ccc(C)cc2)cc1OC	0	2	1	1	2	x	x
COC(=O)c1cn(-c2ccc3c(c2)[C@@]2(CC(=O)N(C)C2c2ccccc2)C(=O)N3CC(C)C)nn1 (stereo partly drawn)	0	2	0	0	4	x	x
CCCCc1cc(=O)oc2c(CN3CCN(C)CC3)c(O)ccc12	53*	i	i	i	i	70*	75*
O=C(OC1CCN(c2ncc(C(F)(F)F)cc2Cl)CC1)c1cccc(C(F)(F)F)c1	0	1	1	2	8	x	x
O=C(COc1ccccc1Cl)N1CCCC1	0	-2	1	1	3	x	x
N=c1c(C(=O)NCCc2ccccc2)cc2c(=O)n3ccccc3nc2n1CC1CCCO1 (stereo not drawn)	99*	i	i	i	i	9	7.7*
COC(=O)c1cc(C)nc2c1c(C)nn2-c1ccccc1	3	-1	-28	-41	-29	x	x
N#Cc1cccc(NC(=O)CC2CCCC2)c1	1	-6	-13	-6	4	x	x
Cc1ccc(-c2cc(C(=O)O)c3ccccc3n2)s1	54*	i	i	i	i	63*	71*
CCOc1ccc(CCNC(=O)COC(=O)c2nccnc2N)cc1OCC	30*	-66	-32	-50	-201	63*	55*
CC(=O)N1CCN(C(=O)CCn2nnc3ccccc32)CC1	0	0	0	-8	2	x	x
COCCCNC(=O)c1ccc2nc([C@@H]3O[C@H](CO)[C@H](O)[C@H](O)[C@H]3O)[nH]c2c1	0	1	3	3	-8	x	x
O=c1cc(C(F)F)oc2c1ccc1ccccc12	17*	-129	-159	-169	-382	18*	19*
CC(C)Nc1ccc(Nc2ccnc3cc4ccccc4cc23)cc1	2	0	-5	0	6	x	x
CC(C)(C)c1ccc(OC(=O)Nc2ccc(O)c(C(=O)O)c2)cc1	13*	-64	-93	-129	-135	14*	12*
COc1ccc(-c2cc(C(=O)OC3CCOC3=O)c3ccccc3n2)cc1 (stereo not drawn)	97*	-90	i	i	-247	9	12*
C=CCNC(=O)c1cc2cc(Cl)ccc2nc1N	18*	-201	-203	-286	i	16*	14*
COC(=O)[C@]12C[C@H](CC(=O)NCCCCc3ccccc3)C(=O)N(CCc3ccc(OC)c(OC)c3)C1=C[C@H](COCc1ccccc1)O[C@@H]2C	1	-1	2	0	4	x	x
CN(C(=O)c1cccnc1)c1nnc(-c2ccccn2)s1	73*	-65	-9	-10	-204	39*	37*
COc1ccc(S(=O)(=O)N2CCCCC2)cc1NS(=O)(=O)c1ccccc1	0	-2	4	-1	-19	x	x
OC(COc1ccc(Cl)cc1)CN1CCCCC1 (stereo not drawn)	-1	1	-2	0	2	x	x
CCN(CC)CCN1C2=C(C(=O)CC(C)(C)C2)C(c2cccc(F)c2)C2=C1CC(C)(C)CC2=O	16*	-179	-290	-390	-463	-6	-3
O=C(NCc1ccccc1)C1CCN(c2nc(-c3ccc(Br)cc3)cs2)CC1	x	0	-9	-18	-7	x	x
SMILES	KLK7 zymogen act	ADAM17 inh	PLC-gamma1 inh	PLCb3 inh	ADAM10 inh	KLK7 act conf	EDANS-DABCYL int
COC(=O)c1ccc(COC(=O)CSCC(=O)Nc2ccc(C)cc2C)cc1	0	1	7	-6	6	x	x
CN(C)c1ccc2c(=O)cc[nH]c2c1	80*	i	i	i	i	72*	73*
Clc1ccc([C@H]2OC[C@@]3(CNCCc4c[nH]c5ccccc45)CS[C@H](c4ccc(Cl)cc4)N23)cc1	0	1	-1	2	3	x	x
O=P(c1ccccc1)(c1ccccc1)C(O)c1cccs1 (stereo not drawn)	0	2	5	4	4	x	x
O=C(CC1Sc2ccccc2NC1=O)OCc1cc(=O)oc2cc(O)ccc12 (stereo not drawn)	188*	-190	i	-495	i	272*	279*
COc1ccc(OC)c2c1CCC2=O	13*	-151	-383	-500	-478	19*	23*
NC(=O)C1CCN(c2nc(-c3ccc(Oc4ccccc4)cc3)cs2)CC1	x	4	1	0	12	x	x
COC(=O)[C@]12C[C@H](CC(=O)N3CCOCC3)C(=O)N(Cc3ccc4c(c3)OCO4)C1=C[C@H](C(C)C)O[C@@H]2C1CC1	0	-5	0	2	-198	x	x
COc1ccc2cc(C(=O)NCc3ccco3)c(=O)oc2c1	-25	-110	-40	-45	-341	x	x
C=CCN1[C@H](CO)[C@H](c2ccccc2)[C@@H]1C#N	0	-4	-1	1	-8	x	x
Nc1ccc(-c2nc3ccc(N)cc3[nH]2)cc1	87*	i	i	i	i	69*	75*
CCCCCCCCN1CN2Cc3cc(OC)ccc3C2CS1(=O)=O (stereo not drawn)	0	3	-5	-12	1	x	x
COc1ccc(OC)c(/C=C/C(=O)OCC(=O)N2C(C)CCCC2C)c1 (stereo not drawn)	13*	-52	i	i	-204	13*	15*
COCc1cn(CC(=O)c2sc(NC(=O)C(C)(C)C)nc2C)nn1	-1	0	3	-1	-18	x	x
COc1ccc(O)c(C(=O)CC(=O)c2cccnc2)c1	55*	-336	i	i	i	229*	235*

Screens as filed in PubChem BioAssay.
